Hits are enriched below; roughly 12% of the tested compounds scored in any of these assays.
PLK1 PBD block – inhibitors of human PLK1 polo-box domain binding | P53350 | Plk1 PBD binding of FITC phosphopeptide, fluorescence polarization | Potency, µM, inactives show max response, negative = inhibition, hits mostly inhibitors | 360,000 tested, 2.8% active | AID 720504; further: series mostly up to about 57 µM; on the % scale 0 is the no-effect control and ±100 the full control effect; nearly all actives have a fitted effect of over 65% in size
Sfp PPTase inh – inhibitors of Bacillus subtilis Sfp phosphopantetheinyl transferase; Biochemical Sfp PPTase activity, qHTS; Potency, µM, inactives show largest response in the series, negative = inhibition, hits mostly inhibitors; 310,000 tested, 3.5% active; AID 1490;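 further: the enzyme is Sfp with the accession as filed and its product quenches rhodamine fluorescence; 0% = enzyme reaction without inhibitor and -100% = no enzyme wells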
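With Hepes-Na pH 7.6 buffer containing 10 mM MgCl2, Sfp (15 nM) modified BHQ-2-YbbR (12.5 uM) using rhodamine-CoA (5 uM). Two reads 30 minutes apart at 525/598 nm yielded each well's rate.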
JMJD2A Tudor inh – blocks the human JMJD2A Tudor domain; AID 504339; AlphaScreen JMJD2A-Tudor / H3K4me3 peptide binding; O75164; Potency, µM (doses to about 114 µM), without a hit: top-dose activity change, negative = inhibition, hits mostly inhibitors; 390,000 tested, 4.4% active; further: on the % scale 0 is the no-effect control and ±100 the full control effect; nearly all actives have a fitted effect of over 50% in size
G9a inh – blocks human histone lysine methyltransferase G9a. Q96KQ7. G9a H3K9 monomethylation, AlphaScreen, 2 h. Potency, µM (doses to about 102 µM), without a hit: at the highest dose activity, negative = inhibition, usual class: inhibitors. 350,000 tested, 8.8% active. AID 504332; further: on the % scale 0 is the no-effect control and ±100 the full control effect; nearly all actives have a fitted effect of over 75% in size
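Using a bead-based AlphaScreen, monomethylated H3K9 product from 2 h room-temperature reactions (G9a 20 nM, peptide 500 nM, SAM 20 uM) was detected with 0.5 ug/mL rabbit anti-H3K9me1 antibody.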
BAZ2B block – blocks human BAZ2B; Potency, µM (series often up to 114 µM), without a hit: at the highest dose activity change, negative = inhibition, usual class: inhibitors; Q9UIF8; 360,000 tested, 4.4% active; AlphaScreen BAZ2B-H3K14Ac peptide displacement; AID 504333; further: on the % scale 0 is the no-effect control and ±100 the full control effect; nearly all actives have a fitted effect of over 60% in size
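Inhibition is scored as reduced AlphaScreen emission. The BAZ2B/b-H3(5-23)K14Ac complex (50 nM each) in PBS pH 7.4, 0.01% Tween-20 meets compound (up to 110 uM) for 30 min at RT before bead addition.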
HP1b chromo inh – HP1-beta chromodomain-methylated histone interaction inhibition; AlphaScreen HP1-beta / biotin-H3K9me3 peptide binding; AID 540317; Potency, µM (series often up to 114 µM), inactives show at the highest dose activity change, negative = inhibition, hits mostly inhibitors; 390,000 tested, 0.56% active; P83916; further: nearly all actives have a fitted effect of over 70% in size
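AlphaScreen: HP1-beta (50 nM) preformed 30 min with biotin-H3(1-18)K9me3 peptide (50 nM) in PBS pH 7.4, 0.01% Tween-20. Compound added for 30 min at RT, then streptavidin donor/nickel chelate acceptor beads (10 ug/mL) for 30 min.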
The depositor's hits bear a star; ? = inconclusive; nt = not tested or not shown; ! = not confirmed by another sample; [ ] = another dose, or the depositor's remark. The call rests on the fitted dose curve; in most records, active means well fitted curve in the direction sought with a large enough effect; inconclusive means small, poorly fitted or top-dose-only effect, or another doubt; inactive means no such curve, though single readings can be large; an effect the other way counts as inactive or inconclusive. Potency means the concentration at half of the fitted maximal effect.

SMILES	PLK1 PBD block	Sfp PPTase inh	JMJD2A Tudor inh	G9a inh	BAZ2B block	HP1b chromo inh
Cc1ccc(C(=O)N2CCN(C)CC2)cc1[N+](=O)[O-]	-1.9%	9.6%	8.9%	16.4%	-2.6%	34.6%
O=C(O)CC(c1ccccc1)N1C(=O)c2cccc([N+](=O)[O-])c2C1=O (centres undefined)	-15.5%	20.4%	-6.5%	-80.5%	-1.1%	16.5%
CCOC(=O)c1c(C)nc2c(c1-c1ccc(OC)c(OC)c1)C(=O)c1ccccc1-2	-6.5%	5.8%	-16.8%	-7.3%	-6.3%	7.3%
CCOc1ccc(S(=O)(=O)N(C)C2CCCCC2)cc1	2.9%	11.6%	46.2%	101.0%	0.6%	80.5%
CC1CCCN(c2ccc3nc4ccccc4c(=O)n3n2)C1 (centres undefined)	?	11.1%	79.4µM*	50.1µM*	5.8%	33.0%
COCCN1CN=C(Nc2nc3ccccc3o2)NC1	1.6%	5.3%	?	70.8µM*	6.0%	39.1%
O=C(/C=C/c1ccccc1)c1ccc(NC2=NCCCS2)cc1	-8.3%	-13.5%	?	?	?	-30.3%
CN(C)c1ccc(CN(CC2CCCO2)C(=O)COc2ccc(Cl)cc2)cc1 (centres undefined)	nt	nt	44.7µM*	14.1µM*	31.6µM*	?
Cc1cccc(NC(=S)NNC(=O)c2ccccc2Br)c1	-18.4%	-4.0%	-14.9%	5.01µM*	12.2%	4.9%
Cc1cc(-c2ccc(Br)cc2)n[nH]1	2.6%	5.1%	-0.7%	-4.0%	-10.8%	22.3%
S=C(Nc1ccccc1)N1CCc2ccccc21	-15.6%	4.6%	-24.7%	19.0%[0.501 µM]	-6.2%	11.1%
COc1ccc(C2C3=C(Nc4ncnn42)c2ccccc2CC3)cc1OC (centres undefined)	nt	-3.4%	nt	?	-7.9%	nt
O=C(Cc1ccc(Cl)cc1)Oc1cccc2cccnc12	-1.5%	-6.4%	25.1µM*	?	10µM*	20.6%
C=C(C)C(=O)N1CC2(CC(c3cccc(NC(=O)/C=C\C)c3)=NO2)C[C@H]1C(N)=O (some centres undefined)	2.0%	18.2%	5.6%	14.3%[59 µM]	8.4%	39.6%
O=S(=O)(Nc1ccc2c(c1)nc1n2CCN(Cc2ccccc2)C1)c1ccccc1	-16.6%	-10.7%	-33.1%	?	20.2%	11.9%
Cc1ccc(CN2C(=O)N/C(=C\c3cccn3-c3cccc(C(=O)O)c3)C2=O)cc1	?	50.1µM*	44.7µM*	15.8µM*	35.5µM*	?
COc1ccc(-c2nc(-c3ccccc3)c(-c3ccc(O)cc3)[nH]2)cc1	nt	nt	28.2µM*	?	35.5µM*	?
CCOc1ccc(C(=O)Nc2ncn[nH]2)cc1	-9.1%	1.1%	-17.7%	-6.7%	50.1µM*	32.2%
Cc1cc2oc(=O)cc(CSc3nnc(-c4cccs4)o3)c2cc1C(C)C	23.8µM*	-8.5%	89.1µM*	35.5µM*	-8.1%	-7.3%
NC(=O)CC(NC(=O)Cc1cccc2ccccc12)c1ccc(NCCCN2CCCC2=O)c([N+](=O)[O-])c1 (centres undefined)	-21.5%	12.0%	-29.3%	70.8µM*	-34.3%	28.6%
[O-]/C(=C(\C(=S)NCc1ccccc1)[n+]1ccccc1)c1ccc(Cl)s1	-20.1%	-36.0%	?	25.1µM*	?	?
CC(C)(C)c1ccc(N/N=C(\C#N)S(=O)(=O)C(C)(C)C)cc1	-0.5%	-6.0%	-20.1%	-22.2%	?	24.2%
COc1ccc(CN2CCNC(=O)C2CC(=O)N(C)C2CCCCC2)cc1OC (centres undefined)	-2.6%	nt	nt	nt	nt	nt
COc1ccc2sc(-c3ccc(N(C)C)cc3)c(C#Cc3cncn3C)c2c1	-2.9%	nt	22.4µM*	nt	nt	-26.7%
Cc1ccn2c(Nc3ccccc3)c(-c3c[nH]c4ccccc34)nc2c1	nt	nt	22.4µM*	8.91µM*	10µM*	?
SMILES	PLK1 PBD block	Sfp PPTase inh	JMJD2A Tudor inh	G9a inh	BAZ2B block	HP1b chromo inh
COc1ccc(Cl)cc1NC(=S)NCCN1CCOCC1	-9.7%	-7.9%	-16.5%	nt	-11.0%	21.3%
CCN(CC)C(=O)CSc1nc2c(sc(=S)n2-c2ccccc2)c(=O)n1-c1ccc(OC)cc1OC	2.99µM*	22.4µM*	?	2µM*	-16.2%	?
FC(F)OC(Cl)C(F)(F)F (centres undefined)	nt	33.8%	nt	-1.4%[12.7 µM]	nt	nt
COC(=O)C1=C(CN2CCc3ccccc32)NC(=O)NC1c1cc(C)ccc1C (centres undefined)	-12.7%	?	?	?	50.1µM*	6.4%
COC(=O)c1ccc(NC(=O)CCc2c(C)nc3c(c(C)nn3C(C)(C)C)c2C)cc1	nt	nt	-1.7%	13.8%[59 µM]	-21.8%	42.4%
CC(C)C[C@H]1CNC(=O)C(=O)N1C[C@@H]1CCCN1C[C@H](CC(C)C)N1C[C@H](Cc2ccccc2)N(CCc2ccccc2)C(=O)C1=O	-12.8%	nt	nt	nt	nt	nt
CSc1nc(Nc2ccc(C)cc2)c(C#N)c(-c2ccccc2)n1	nt	nt	-0.3%	-8.5%[59 µM]	-1.5%	37.5%
CCN1CCOC(=O)C1CC(=O)Nc1ccc(C)c(Cl)c1 (centres undefined)	nt	nt	-16.0%	2µM*	-22.5%	22.9%
CC1Nc2ncnc(N3CCN(c4ccccn4)CC3)c2N(Cc2ccccc2)C1=O (centres undefined)	1.1%	nt	-30.8%	-50.5%[12.7 µM]	-37.3%	31.6%
CN(C(=O)CC1C(=O)NCCN1Cc1ccoc1)C1CCOCC1 (centres undefined)	-12.5%	5.3%	-10.7%	?	-15.8%	13.2%
COc1cc([N+](=O)[O-])ccc1NC(=O)/C=C/C(=O)O	-10.0%	-25.1%	-16.2%	50.1µM*	5.9%	13.9%
Cc1nc2sccn2c1-c1csc(NCc2ccccc2)n1	?	-16.0%	63.1µM*	?	?	?
COc1ccc(-c2noc(-c3ccc(NC4CCCCC4)c([N+](=O)[O-])c3)n2)cc1	nt	nt	5.0%	?	-0.8%	29.8%
CCc1cc(=O)oc2cc(C)c(CN3CCCCC3)c(O)c12	-30.4%	-17.7%	56.2µM*	-25.3%[59 µM]	20µM*	-31.7%
COC(=O)c1c(NC(=O)C2COc3ccccc3O2)sc2c1CCN(C(=O)OC)C2 (centres undefined)	1.7%	nt	nt	nt	nt	nt
O=C(NCc1ccco1)C12CN(Cc3ccccc3)CC1C(c1cccc([N+](=O)[O-])c1)=NO2 (centres undefined)	-17.4%	1.0%	?	44.7µM*	?	-6.8%
COc1ccc(OC)c(NC(=S)NCCCN2CCOCC2)c1	-21.4%	50.1µM*	-7.0%	?	-23.5%	19.0%
Cc1cc(C(=O)CCl)c(C)n1-c1cccc([N+](=O)[O-])c1	?	5.3%	-31.4%	?	-31.4%	-5.8%
COCCNCCCCOc1ccccc1-c1ccccc1	-3.5%	22.7%	3.16µM*	7.08µM*	56.2µM*	?
O=[N+]([O-])c1ccccc1S(=O)(=O)N1CCN(Cc2cc3c(cc2O)OCO3)CC1	?	2.9%	?	2.51µM*	nt	-5.1%
CSc1ccc(CN(C)C(=O)c2cc(=O)[nH]c3ccccc23)cc1	-12.4%	21.1%	-7.4%	11.2%	-14.4%	6.2%
Cc1cccc(OCCn2cnc(Cl)c2Cl)c1	-5.4%	3.8%	-19.3%	-44.1%	28.2µM*	-18.5%
Cc1ccc(-n2nc(C)c(NC(=O)CCl)c2C)cc1	-1.3%	26.5%	-18.6%	10.8%[59 µM]	1.5%	26.1%
CCOc1ccc(-n2nc3ccc(NC(=O)c4cccc(F)c4)cc3n2)cc1	nt	nt	-6.0%	3.5%[59 µM]	-16.3%	46.2%
CO[C@@H]1c2cc(F)ccc2/C(=C\CCOC(=O)C/C=C/c2ccccc2)[C@H]1C	nt	-21.9%	nt	nt	nt	nt

Screening results (PubChem)
